According to PubChem BioAssay AID382 (SGCOxCompounds, 2006):
Calls of active or inactive are those of the source. The rule behind the calls is not given here.

Molecular target: Dual specificity protein kinase CLK1 (Homo sapiens) (UniProt P49759)
Assay: ligand-induced CLK1 melting temperature shift – biophysical, recombinant human kinase, DSF (AID 382)
Details: Recombinant CLK1, thermal shift (DSF), buffer 10 mM HEPES, stronger effect = higher value
[1] = measured here: replicate experiment 2, at 10 µM, run 2, protein 2 µM, NaCl 150 mM

Dual specificity protein kinase CLK1 (Homo sapiens), sequence (P49759 whole entry, looked up): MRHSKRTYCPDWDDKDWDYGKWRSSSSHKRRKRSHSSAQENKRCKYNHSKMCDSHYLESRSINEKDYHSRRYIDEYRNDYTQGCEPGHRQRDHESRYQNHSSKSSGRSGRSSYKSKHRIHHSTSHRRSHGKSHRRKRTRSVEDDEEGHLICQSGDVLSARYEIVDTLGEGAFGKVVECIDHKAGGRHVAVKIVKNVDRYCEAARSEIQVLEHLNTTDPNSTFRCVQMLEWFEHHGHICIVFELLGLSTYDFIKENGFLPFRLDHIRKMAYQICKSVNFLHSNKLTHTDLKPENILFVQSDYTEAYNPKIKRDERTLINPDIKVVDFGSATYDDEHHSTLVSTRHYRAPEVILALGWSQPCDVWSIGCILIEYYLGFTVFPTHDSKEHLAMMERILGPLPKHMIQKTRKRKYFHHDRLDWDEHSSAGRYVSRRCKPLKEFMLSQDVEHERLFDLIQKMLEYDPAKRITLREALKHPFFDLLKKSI

## N#C/C(=C1\Nc2ccccc2S1)c1ccnc(NCCc2cccnc2)n1
At 10 µM, protein 2 µM, pH 7.5, NaCl 150 mM, with 50 µM L-Arg/L-Glu (1:1)
  Tm shift: 5.9 Celsius (active)

## Cc1c2ccncc2c(C)c2c1[nH]c1ccccc12
At 10 µM, protein 2 µM, pH 7.5, NaCl 150 mM, with 50 mM Arg/Glu
  Tm shift: 3.3 Celsius (active)

## CCn1cnc2c(Nc3cccc(Cl)c3)nc(N[C@@H]3CCCC[C@@H]3N)nc21
[1]
  Tm shift: 4.5 Celsius

## COc1ccc2c(c1)/C(=C/c1cnc[nH]1)C(=O)N2
[1]
  Tm shift: 3.4 Celsius
